From PubChem BioAssay

Legend:
[1] = molecular target: Tumor necrosis factor receptor superfamily member 10B (Homo sapiens) (UniProt O14763); assay: caspase-8 TRAIL sensitization, hit retest, confirmation, cell-based, NB7+caspase-8, with/without TRAIL, luminescence panel (AID 651596); settings: NB7 neuroblastoma + caspase-8, TRAIL sensitization, luminescence viability, with TRAIL, mean of runs, at 10 µM, stronger effect = higher value
[2] = as above; settings: NB7 neuroblastoma + caspase-8, without TRAIL, luminescence viability, without TRAIL, mean of runs, at 10 µM

Chain of Tumor necrosis factor receptor superfamily member 10B (Homo sapiens) (O14763 whole entry, looked up): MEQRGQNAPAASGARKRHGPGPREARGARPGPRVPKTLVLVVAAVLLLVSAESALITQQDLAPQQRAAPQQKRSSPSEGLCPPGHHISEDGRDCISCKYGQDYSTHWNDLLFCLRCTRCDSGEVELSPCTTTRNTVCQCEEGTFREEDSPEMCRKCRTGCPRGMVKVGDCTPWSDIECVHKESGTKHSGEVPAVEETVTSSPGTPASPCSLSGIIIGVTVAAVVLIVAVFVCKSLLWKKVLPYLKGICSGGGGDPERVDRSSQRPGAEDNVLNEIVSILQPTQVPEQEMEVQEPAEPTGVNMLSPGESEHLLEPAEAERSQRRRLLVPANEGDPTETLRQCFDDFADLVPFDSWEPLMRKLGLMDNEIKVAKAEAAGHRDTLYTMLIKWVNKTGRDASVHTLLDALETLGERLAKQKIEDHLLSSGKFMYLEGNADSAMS

Compound | activity [1] [%] | activity [2] [%]
O=C1C(=C2CCc3ccccc32)Cc2ccccc21 | 41.5 | 48.9
CCOc1ccc2nc(N3C(=O)CNC3=S)sc2c1 | 65.2 | 60.6
Cc1nc(-c2ccc(C(=O)Nc3ccccc3F)cc2)cs1 | 81.9 | 84.3
COc1ccc(-n2nc3cc(C)c(NC(C)=O)cc3n2)cc1 | 71.8 | 75.7
C=CCNC(=O)c1cc(-c2ccc3c(c2)OCO3)on1 | 63.3 | 61.1
COc1ccc2sc(NC(=O)c3ccco3)nc2c1 | 68.9 | 74.8
CCOc1cc(CNCCc2ccc(S(N)(=O)=O)cc2)ccc1OCc1ccc(Cl)cc1 | 65.4 | 84.1
CC(C)N(CC(=O)Nc1ccc(Cl)cc1C(F)(F)F)C(=O)CCl | 99.4 | 96.2
Cc1ccc(S(=O)(=O)NC(=O)NC2=NC(C)(C)N(c3ccc(Cl)c(Cl)c3)C(N)=N2)cc1 | 77.4 | 84.2
O=C(NCc1cc(C(F)(F)F)ccc1Cl)c1cccc2c1C(=O)c1ccc(N3CCC(N4CCCCC4)CC3)cc1S2(=O)=O | 93 | 93.6
Cc1ccc(-c2ccccc2NC(=O)CCl)o1 | 47.4 | 64.3
O=C(N/N=C/c1cccnc1)c1ccc2c(c1)OCCO2 | 76.2 | 67
CCCCCCCCCCCC1N=C(N)NC(CCCO)=C1C(=O)OC (configuration not stated) | 16.3 | 18.3
O=C(Nc1ccc(-c2nc3ccccc3[nH]2)cc1)C1CCCO1 (configuration not stated) | 79.5 | 71
CCOC(=O)c1c(C)nc2c3ccccc3ccn12 | 51.9 | 58.9
Cc1ccc(N(NC(=O)C(O)(c2ccccc2)c2ccccc2)C(=O)CCl)cc1 | 98.5 | 97.6
C/C(=N\Nc1cccc2cccnc12)c1ccccn1 | 69.8 | 59.6
O=C(Nc1nc2ccccc2[nH]1)c1cc2ccccc2o1 | 87.2 | 87
COc1ccc(/C=C/c2nc3ccccc3c(=O)o2)cc1 | 83.2 | 83.6
CC(=O)Nc1ccc2nc(-c3ccccc3)cn2c1 | 46.1 | 52.6
CCC(COC)Oc1cc(NCc2ccccc2)c2ncn(C(C)C)c2c1 (configuration not stated) | -8.03 | -13.1
Cc1ccccc1Oc1cc(-n2ncc(Cl)c(Cl)c2=O)ncn1 | 99.7 | 99.5
O=C(N/N=C/c1ccc2ncccc2c1)c1ccco1 | 75.7 | 70.7
CCN1CCCC1CNC(=O)c1ccc2c(c1)NC(=O)/C(=C\c1ccc(C)cc1)S2 (configuration not stated) | 89.7 | 98.9
CCCCN(C)C(=O)c1ccc(Nc2nc(C(N)Cc3ccc(C(F)(F)F)cc3)cs2)nc1 (configuration not stated) | 56.9 | 90.2
COc1cccc2oc3ccc(C#Cc4ccccn4)cc3c(=O)c12 | 71.8 | 87.5
